From the supplement of paper PMC7695840 come the findings set out here.

Where a name gives a salt, the structure may show the parent alone.

In assay [1] the test system is Staphylococcus aureus MW2 delta-mecA (mecA-). The assay is described as follows: normalized GFP fluorescence (growth of mecA- strain) (fraction of control range); higher = more growth of mecA- strain. The following applies: compound concentration: 150 uM; cefoxitin: subinhibitory; fluorescent label: GFP. The essentials: (§1)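 Pre-induced S. aureus MW2 cells carrying the gene (DsRed) and deletion cells lacking it (GFP) were combined 1:1 in LB containing a subinhibitory antibiotic dose set each day, then dispensed at 5 µL/well onto 150 μM compound (1.5% DMSO) in 1536-well plates as a single replicate. After 20 h at 37 °C and 90% humidity without shaking, DsRed (540/590) and GFP (485/520) were read. Each channel was scaled per plate between the medians of the single-strain controls, and plates with high untreated ratios and rows with DsRed/GFP >10 were excluded.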

The test system of assay [2] is Staphylococcus aureus MW2 (mecA+). The assay is described as follows: normalized DsRed fluorescence (growth of mecA+ strain) (fraction of control range); higher = more growth of mecA+ strain. The note with it: compound concentration: 150 uM; cefoxitin: subinhibitory; fluorescent label: DsRed. The procedure, abridged: as §1

Consider `O=C(NCC(O)CO)c1c(I)c(C(=O)NCC(O)CO)c(I)c(N(CCO)C(=O)CO)c1I` (stereo not drawn), for which the “normalized GFP fluorescence” value in assay [1] worked out at 0.368. Besides, the “normalized DsRed fluorescence” value in assay [2] was 1.04.
Consider `COc1ccc2cccc(CCNC(C)=O)c2c1` [Agomelatine], for which the “normalized GFP fluorescence” value in assay [1] turned out to be 0.243. The “normalized DsRed fluorescence” value in assay [2] was found to be 0.62.
Turning to `C[C@H](N)[C@H](O)c1cccc(O)c1`, the “normalized GFP fluorescence” value in assay [1] turned out to be 0.482. For the same compound, the “normalized DsRed fluorescence” value in assay [2] is 0.581.
On to `NC(=O)N1c2ccccc2CC(=O)c2ccccc21`, for which the “normalized GFP fluorescence” value in assay [1] turned out to be 0.596. Further, in assay [2], the “normalized DsRed fluorescence” value is 0.408.
Turning to `Cc1ccc(Nc2nccc(N(C)c3ccc4c(C)n(C)nc4c3)n2)cc1S(N)(=O)=O` [Pazopanib], the “normalized GFP fluorescence” value in assay [1] turned out to be 0.64. In addition, in assay [2], the “normalized DsRed fluorescence” value was 0.586.
Turning to `CC(CN(C)C)CN1c2ccccc2CCc2ccccc21` (stereo not drawn), the “normalized GFP fluorescence” value in assay [1] stood at 0.0825. For the same compound, the “normalized DsRed fluorescence” value in assay [2] was found to be 1.55.
With `COC(=O)Nc1nc2cc(C(=O)c3ccc(F)cc3)ccc2[nH]1`, the “normalized GFP fluorescence” value in assay [1] amounted to 0.715. Moreover, the “normalized DsRed fluorescence” value in assay [2] was 0.661.
For `CC1=C(C(=O)O)N2C(=O)[C@@H](NC(=O)[C@H](N)c3ccc(O)cc3)[C@H]2SC1` the same measures were 0.0167 and 1.2.
As to `C[C@H]1C[C@H]2[C@@H]3CCC4=CC(=O)C=C[C@]4(C)[C@@]3(F)[C@@H](O)C[C@]2(C)[C@@]1(O)C(=O)CO` [Betamethasone (Celestone)], the “normalized GFP fluorescence” value in assay [1] came out at 0.0397. Moreover, the “normalized DsRed fluorescence” value in assay [2] came to 1.3.
For `CC[C@]1(O)C[C@@H]2CN(CCc3c([nH]c4ccccc34)[C@@](C(=O)OC)(c3cc4c(cc3OC)N(C)[C@H]3[C@@](O)(C(=O)OC)[C@H](OC(C)=O)[C@]5(CC)C=CCN6CC[C@]43[C@@H]65)C2)C1` [Vinblastine], the “normalized GFP fluorescence” value in assay [1] stood at 0.0776. Besides, in assay [2], the “normalized DsRed fluorescence” value is 0.851.
Regarding `Cc1ccc(N(CC2=NCCN2)c2cccc(O)c2)cc1`, the “normalized GFP fluorescence” value in assay [1] turned out to be 0.3. The “normalized DsRed fluorescence” value in assay [2] was 0.634.
With `CCN(CC)C(=O)/C(C#N)=C/c1cc(O)c(O)c([N+](=O)[O-])c1` [Entacapone], the “normalized GFP fluorescence” value in assay [1] is 0.111. In addition, the “normalized DsRed fluorescence” value in assay [2] is 1.35.
Take `C[C@]12CCC(=O)C=C1[C@@H]1C[C@@H]1[C@H]1[C@@H]3[C@@H]4C[C@@H]4[C@@]4(CCC(=O)O4)[C@@]3(C)CC[C@@H]12`: the “normalized GFP fluorescence” value in assay [1] stood at 0.162. Besides, the “normalized DsRed fluorescence” value in assay [2] was found to be 0.65.
For `COc1cc(N)c(Cl)cc1C(=O)NC1CCN(CCCOc2ccc(F)cc2)CC1OC` (stereo not drawn) the same measures were 0.458 and 0.643.
As for `O=C(O)COCCN1CCN(C(c2ccccc2)c2ccc(Cl)cc2)CC1` (stereo not drawn), in assay [1], the “normalized GFP fluorescence” value is 0.0457. Moreover, the “normalized DsRed fluorescence” value in assay [2] was found to be 0.556.
For `Cc1ccc(O)c([C@H](CCN(C(C)C)C(C)C)c2ccccc2)c1` [Tolterodine tartrate (Detrol LA)], in assay [1], the “normalized GFP fluorescence” value came out at 0.08. The “normalized DsRed fluorescence” value in assay [2] was found to be 0.489.
For the compound `COC(=O)Nc1nc2cc(C(=O)c3ccccc3)ccc2[nH]1`, the “normalized GFP fluorescence” value in assay [1] worked out at 0.145. Moreover, in assay [2], the “normalized DsRed fluorescence” value turned out to be 1.25.
Regarding `CC1(C)O[C@@H]2C[C@H]3[C@@H]4CCC5=CC(=O)C=C[C@]5(C)[C@H]4[C@@H](O)C[C@]3(C)[C@]2(C(=O)CO)O1`, the “normalized GFP fluorescence” value in assay [1] came out at 0.387. Also, the “normalized DsRed fluorescence” value in assay [2] came to 1.36.
Regarding `O=C1CCc2cc(OCCCCc3nnnn3C3CCCCC3)ccc2N1`, the “normalized GFP fluorescence” value in assay [1] is 0.533. The “normalized DsRed fluorescence” value in assay [2] is 0.561.
For the compound `Nc1nc(=O)[nH]cc1F`, the “normalized GFP fluorescence” value in assay [1] amounted to 0.282. The “normalized DsRed fluorescence” value in assay [2] is 0.62.
Take `CCN(CC)CC#CCOC(=O)C(O)(c1ccccc1)C1CCCCC1` (stereo not drawn): in assay [1], the “normalized GFP fluorescence” value came to 0.0426. Besides, the “normalized DsRed fluorescence” value in assay [2] stood at 0.796.
As for `CC1(C)S[C@@H]2[C@H](NC(=O)Cc3ccccc3)C(=O)N2[C@H]1C(=O)O`, in assay [1], the “normalized GFP fluorescence” value stood at 0.0214. Also, the “normalized DsRed fluorescence” value in assay [2] turned out to be 0.0849.
In the case of `Nc1ncn([C@@H]2O[C@H](CO)[C@@H](O)[C@H]2O)c(=O)n1`, the “normalized GFP fluorescence” value in assay [1] is 0.292. Further, the “normalized DsRed fluorescence” value in assay [2] is 0.51.
For `CC(=O)OCC(=O)[C@@]12N=C(C)O[C@@H]1C[C@H]1[C@@H]3CCC4=CC(=O)C=C[C@]4(C)[C@H]3[C@@H](O)C[C@@]12C` the same measures were 0.231 and 0.567.
Take `C[C@]12C=CC(=O)N[C@@H]1CC[C@@H]1[C@@H]2CC[C@]2(C)[C@@H](C(=O)Nc3cc(C(F)(F)F)ccc3C(F)(F)F)CC[C@@H]12` [Dutasteride]: the “normalized GFP fluorescence” value in assay [1] was found to be 0.284. For the same compound, the “normalized DsRed fluorescence” value in assay [2] was 0.52.
On to `NC(=O)c1cccnc1` [Nicotinamide (Niacinamide)], for which the “normalized GFP fluorescence” value in assay [1] was determined as 0.478. Further, the “normalized DsRed fluorescence” value in assay [2] came to 0.458.
`CN1CCN(c2c(F)cc3c(=O)c(C(=O)O)cn(CCF)c3c2F)CC1` [Fleroxacin (Quinodis)]: the “normalized GFP fluorescence” value in assay [1] was found to be 0.0169. Moreover, the “normalized DsRed fluorescence” value in assay [2] was determined as 0.075.
Regarding `C[C@@H]1CC(=O)NN=C1c1ccc(NN=C(C#N)C#N)cc1` [Levosimendan], the “normalized GFP fluorescence” value in assay [1] stood at 0.00346. Moreover, in assay [2], the “normalized DsRed fluorescence” value was 0.512.
As to `CN[C@@H]1[C@H](O)[C@H](NC)[C@H]2O[C@@]3(O)C(=O)C[C@@H](C)O[C@H]3O[C@@H]2[C@H]1O`, in assay [1], the “normalized GFP fluorescence” value was 0.198. The “normalized DsRed fluorescence” value in assay [2] worked out at 0.555.
For the compound `CN1C(=O)OC(C)(C)C1=O`, the “normalized GFP fluorescence” value in assay [1] was 0.0459. In addition, the “normalized DsRed fluorescence” value in assay [2] was found to be 1.31.
Take `S=c1[nH]cnc2nc[nH]c12`: in assay [1], the “normalized GFP fluorescence” value was 0.195. For the same compound, the “normalized DsRed fluorescence” value in assay [2] stood at 0.762.
Consider `CCN(CC)CCNC(=O)c1c(C)[nH]c(/C=C2\C(=O)Nc3ccc(F)cc32)c1C` [Sunitinib Malate (Sutent)], for which, in assay [1], the “normalized GFP fluorescence” value turned out to be 0.0077. In addition, in assay [2], the “normalized DsRed fluorescence” value was determined as 1.42.
Take `CN1CCCN=C1COC(=O)C(O)(c1ccccc1)C1CCCCC1` (stereo not drawn): in assay [1], the “normalized GFP fluorescence” value amounted to 0.399. For the same compound, in assay [2], the “normalized DsRed fluorescence” value was 0.63.
In the case of `O=C(NCC1CCCCN1)c1cc(OCC(F)(F)F)ccc1OCC(F)(F)F` (stereo not drawn), the “normalized GFP fluorescence” value in assay [1] was 0.508. Besides, in assay [2], the “normalized DsRed fluorescence” value was found to be 0.624.
